Screening data as filed in PubChem.
This is a sample that favours compounds with a hit; in the whole collection about 2.3% have one here.
S2 tox = Viability Counterscreen for Primary qHTS for Inhibitors of ATXN expression; Potency, µM (series often up to 56.7 µM), usual class: cytotoxic; AID 651635, 2014; S2 cells (HEK-293 line with an ATXN2-luciferase reporter) viability, CellTiter-Fluor protease fluorescence, 24 h; 0.49% of 400,000 active; further: nearly all actives have a fitted effect of over 40% in size
TGFb SMAD3 inh = qHTS for Inhibitors of TGF-b. HepG2 CAGA-GFP TGF-b/SMAD3 reporter, GFP fluorescence, 18 h; TGF-beta stimulated, 500 pg/mL final. Potency, µM (doses to about 46.1 µM), for the others: top-dose activity, negative = inhibition, most hits filed as inhibitors. 1.2% of 410,000 active; further: on the % scale 0 is the no-effect control and ±100 the full control effect; nearly all actives have a fitted effect of over 65% in size
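HEPG2 CAGA-GFP cells (1000/well, DMEM with 1% FBS) were pre-incubated 2 h at 37 degrees C, given compound by pin tool, then stimulated with TGF-beta at 500 pg/mL final for 18 h before per-cell GFP fluorescence imaging.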
ATXN2 expr inh = Primary qHTS for Inhibitors of ATXN expression; HEK-293 ATXN2-luciferase reporter, luminescence, 24 h; 0.72% of 360,000 active; Potency, µM (series often up to 57 µM), for the others: at the top dose activity change, negative = inhibition, hits mostly inhibitors; further: on the % scale 0 is the no-effect control and ±100 the full control effect; nearly all actives have a fitted effect of over 55% in size
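qHTS (up to 57 uM final) was run with 24 h compound exposure of reporter cells at 37 °C. Each well was multiplexed: SteadyGlo luminescence measured ATXN2-luciferase expression after a fluorogenic Gly-Phe-AFC viability readout (25 uM final).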
HepG2 tox = qHTS for Inhibitors of TGF-b: Cytotox Counterscreen; HepG2 CAGA-GFP viability, ATP luminescence, 18 h; Potency, µM (highest dose often 46.1 µM), without a hit: at the top dose activity change, negative = cytotoxicity, actives largely listed as cytotoxic; 0.76% of 410,000 active
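CellTiter-Glo luminescence gave cytotoxicity after 18 hours at 37 degrees C. The cells were HepG2 CAGA-GFP in 1% FBS DMEM, stimulated with 500 pg/mL TGF-beta after compound addition. %Activity was normalised to no-cell wells (complete cell-killing) and DMSO (no toxicity), and curves were fitted and classified.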
Starred values were filed as active, the others as inactive; i = inactive; ? = inconclusive; / = no result shown. The call rests on the fitted dose curve; in most records, active means well fitted curve in the direction sought with a large enough effect; inconclusive means small, poorly fitted or top-dose-only effect, or another doubt; inactive means no such curve, though single readings can be large; an effect the other way counts as inactive or inconclusive. Potency means the concentration at half of the fitted maximal effect.

SMILES	S2 tox	TGFb SMAD3 inh	ATXN2 expr inh	HepG2 tox
COCCCNc1nnc(Cc2ccccc2)c2ccccc12	i	-1.2%	-11.5%	-15.9%
CC(O)[C@H]1CN=C(N)N1CCc1cc(C(F)(F)F)cc(C(F)(F)F)c1 (stereo partly drawn)	i	3.5%	8.4%	-8.4%
CCN1/C(=C/C=C/c2oc3ccc(-c4ccccc4)cc3[n+]2CC)Oc2ccc(-c3ccccc3)cc21	/	102.6%	9.47µM*	-111.5%
O=C(/C=C/Sc1ccccc1)c1ccc(Cl)cc1	/	8.91µM*	?	11.2µM*
COC(=O)N/N=C/c1cc(Cl)c(OCc2ccccc2F)c(OC)c1	i	-11.0%	-26.3%	10µM*
CC(=O)Nc1cccc(-c2ccnc3c2CC(C)(C(=O)Nc2cccc(OC(F)(F)F)c2)O3)c1 (stereo not drawn)	?	14.1µM*	?	-50.8%
O=C(c1ccc2c(=O)n(CCc3ccccc3)c(=O)[nH]c2c1)N1CCN(c2ccccc2)CC1	i	-3.6%	12.3%	7.4%
Cc1cccc(NC(=S)NCCC(c2ccccc2)c2ccccc2)c1	i	11.2µM*	-0.6%	-22.5%
COc1ccc(-c2nc(N)ncc2-c2ccccc2)c(O)c1	i	-3.1%	4.7%	-19.8%
CCn1c2ccccc2c2cc(NC(=O)CSc3nnc(-c4ccc(OC)c(OC)c4)n3N)ccc21	/	-18.7%	/	-10.8%
C=CCOCCN(C)C1=NS(=O)(=O)c2cc([N+](=O)[O-])ccc21	i	?	-36.1%	14.1µM*
CSc1nc(C)cc(OCC(=O)N/N=C/c2ccccc2O)n1	i	?	14.1µM*	-22.4%
O=c1c2ccccc2nc(/C=C/c2c[nH]c3ccccc23)n1CCO	/	2.9%	68.2%	-5.7%
COc1ccc(-c2n(Cc3ccccc3)c3ccccc3[n+]2Cc2ccccc2)cc1	i	7.94µM*	?	-45.2%
Clc1ccc(-c2csc3ncnc(Sc4nnnn4-c4ccccc4)c23)cc1	/	6.31µM*	/	6.31µM*
CN1CCCC1CCOC(C)(c1ccccc1)c1ccc(Cl)cc1 (stereo not drawn)	20µM*	?	31.6µM*	11.2µM*
COc1ccc(C(=O)N/N=C/c2cccc3cccnc23)cc1	i	?	22.4µM*	-6.8%
CCc1ccc(-n2c(SCc3ccccc3Cl)nc3[nH]ncc3c2=O)cc1	?	?	?	-98.8%
O=[N+]([O-])c1ccc(O)c(N=Cc2sc3ccccc3c2O)c1	28.2µM*	-17.6%	?	-3.9%
O=C(C[n+]1cccc2cc(Cl)ccc21)c1ccc(I)cc1	/	?	/	-29.0%
COCc1c(C(=O)NCC2CCCN(C)C2)cnn1-c1ncc2c(n1)-c1ccccc1CCC2 (stereo not drawn)	i	/	/	/
CC1(C)CC(=O)c2cc(C(=O)Nc3cccc4ccccc34)c(=O)[nH]c2C1	/	-14.6%	/	-32.8%
Cc1ccc(C(=O)Nc2cccc(C(F)(F)F)c2)cc1NC(=O)c1csc(-c2ccncc2)n1	?	-6.6%	?	-55.7%
CCOc1ccc(Cc2cc([C@@H]3O[C@H](CO)[C@@H](O)[C@H](O)[C@@H]3O)ccc2Cl)cc1	/	/	0.1%	/
COc1ccc(CCNc2oc(COc3ccccc3F)nc2C#N)cc1OC	i	0.0%	3.7%	-23.0%
SMILES	S2 tox	TGFb SMAD3 inh	ATXN2 expr inh	HepG2 tox
Cc1ccc(/C=C/C(=O)c2cc(Br)ccc2OC(=O)c2ccco2)cc1	i	-14.5%	-4.0%	11.2µM*
COc1cccc(-c2ccc(NC(=O)C3=C(C(=O)O)CCC3)c(F)c2)c1	/	/	-16.4%	/
O=C(/C=C/c1ccc(-c2ccccc2[N+](=O)[O-])o1)c1ccc(F)cc1	?	?	?	11.2µM*
O=C(NCCCN1CCN(c2ccccc2F)CC1)c1ccc2nc(CCc3ccccc3)oc2c1	/	?	/	11.2µM*
C/C(=N\NC(=O)C(C)n1nc(C)c([N+](=O)[O-])c1C)c1ccccc1O (stereo not drawn)	i	?	15.8µM*	-19.8%
O=S1(=O)Nc2c(ccc3cccnc23)-c2ccccc21	?	1.26µM*	3.55µM*	-48.1%
CCCCCn1c(N2CCC(Cc3ccccc3)CC2)nc2c1c(=O)[nH]c(=O)n2C	/	?	?	11.2µM*
NC1=NC[C@@H](CC2CCCCC2)N1CCc1cc(C(F)(F)F)cc(C(F)(F)F)c1	17.8µM*	?	20µM*	-93.3%
CC1(C)CC(NC(=O)c2cccc(S(=O)(=O)N(Cc3ccccc3)c3ccccc3)c2)CC(C)(C)N1	?	?	?	14.1µM*
c1cc2c(cc1C1CCCCC1)c1c3n2CCCNC3CCC1 (stereo not drawn)	/	0.0%	28.2µM*	12.6µM*
O=C(N/N=C(\c1ccccc1)c1ccccn1)c1ccccc1Cl	?	?	22.4µM*	-47.8%
CCSc1ncc(Cl)c(C(=O)Nc2sc3c(c2C(=O)OC)CCCC3)n1	/	12.6%	/	0.5%
Cc1cnc(CNC(=O)c2c3n(c(C)cc2=O)-c2ccccc2SC(c2ccsc2)C3)cn1 (stereo not drawn)	i	/	/	/
Cc1cc(NCc2ccccn2)n2nc(C)c(-c3ccccc3)c2n1	?	11.2µM*	?	-34.8%
CCCS(=O)(=O)NCc1c(C)ncc2c1CCN(C(=O)/C=C/c1cccc(Cl)c1)C2	i	/	/	/
CCOC(=O)Cc1ccc(NC(=O)c2ccc(C(C)(C)C)cc2)cc1	?	-17.1%	2.82µM*	-56.7%
COc1ccc2c(c1)OC(C)CN(CCNC(=O)c1ccc(-n3cccn3)cc1)C2 (stereo not drawn)	i	/	/	/
N=c1c(S(=O)(=O)c2ccc(Br)cc2)cc2c(=O)n3ccccc3nc2n1Cc1ccco1	/	7.94µM*	/	-64.2%
Cc1ccn2c(NCc3ccccc3)c(-c3cccc(SC4CCCCC4)c3)nc2c1	?	12.6µM*	?	-53.1%
NC(=S)NN=C1c2cc(Cl)ccc2-c2c1cc(Cl)cc2[N+](=O)[O-]	?	?	?	1.6%
Cc1cc(N(C)C)cc(C)c1N=Nc1cc[n+]([O-])cc1	11.2µM*	0.2%	/	-47.0%
C[C@@H]1CN([C@H](C)CO)C(=O)CCCn2nncc2CO[C@@H]1CN(C)S(=O)(=O)c1cn(C)cn1	i	-21.6%	-9.7%	11.2µM*
CCCCS(=O)(=O)N[C@@H](Cc1ccc(OCCCCC2CCNCC2)cc1)C(=O)O	i	/	2.1%	/
COc1cc(=O)n2c(c1C(=O)N(C)Cc1cscn1)CCN(C(=O)c1cccc(C)c1C)CC2	i	/	/	/
COc1ccc2c(c1)OC(C)CN(CCNC(=O)c1cc3cc(F)ccc3[nH]1)C2 (stereo not drawn)	i	/	/	/
O=S(=O)(O)c1cc(Cl)cc(N=Nc2ccc(O)cc2O)c1O	?	-18.5%	?	-1.1%
